# Measurements: PubChem BioAssay AID504333 (National Center for Advancing Translational Sciences (NCATS), 2011)
# Among all 360,000 compounds or so, about 16,000 (4.4%) were called active. Not shown: some 9% with an inconclusive outcome. This excerpt belongs to a sample that is enriched for actives. Unmarked numbers belong to inactive results. The call rests on the fitted dose curve; in most records, active means well fitted inhibition curve with a large enough effect; inconclusive means small, poorly fitted or top-dose-only effect; inactive means no such curve, though single readings can be large or run the other way.
# Biological target: Bromodomain adjacent to zinc finger domain protein 2B (Homo sapiens) (UniProt Q9UIF8)
# Test: qHTS Assay for Inhibitors of BAZ2B; further: nearly all actives have a fitted effect of over 60% in size
# Conditions: AlphaScreen BAZ2B-H3K14Ac peptide displacement; series mostly up to 114 µM; activity change, negative = inhibition: at the top concentration
# Description: BAZ2B (bromodomain adjacent to zinc finger domain, 2B) belongs to a family of ubiquitously expressed bromodomain containing proteins, which biological function has not yet been elucidated. […] The interaction of BAZ2B with ISWI mediated by the BAZ1 motif has recently been described. […] The protocol is based on the AlphaScreen (PerkinElmer) displacement assay developed by NCGC [5], but uses the peptide ligand Biot-H3K14Ac, a high affinity binding partner for BAZ2B, in an AlphaScreen format. Although AlphaScreen has significant advantages with its utility in a variety of epigenetic target assays, the primary screening data provided in this deposition should be used with caution due to the prevalence of screening artifacts. The top compound concentration tested was 110uM in this assay, which increases number of actives and potential artifacts. An AlphaScreen counterscreen is highly recommended to be run against any putative actives to eliminate non-specific artifacts. Alternatively, one can use other AlphaScreen assays in PubChem to filter out promiscuous hits. Eberharter, A. et al. ACF1 improves the effectiveness of nucleosome mobilization by ISWI through PHD-histone contacts. The EMBO journal 23, 4029-4039. 2004. PMID: 15457208 [2] Jones, M.H. et al. A novel family of bromodomain genes. Genomics 63, 40-45. 2000. PMID: 10662543 [3] Yasgar, et al. Compound Management for Quantitative High-Throughput Screening. JALA. 2008 Apr;13(2):79-89. PMID: 18496600 [4] Inglese, et al. Quantitative high-throughput screening: a titration-based approach that efficiently identifies biological activities in large chemical libraries. Proc Natl Acad Sci. 1;103(31):11473-8. 2006. PMID: 16864780 [5] Quinn et al. A chemiluminescence-based method for identification of histone lysine methyltransferase inhibitors. Mol Biosyst 6(5): 782-8. 2010. PMID: 20567762 [6] Baell,Holloway. New substructure filters for removal of pan assay interference compounds (PAINS) from screening libraries and for their exclusion in bioassays. J Med Chem. 53(7):2719-40. 2010. PMID: 20131845 NIH Molecular Libraries Probe Production Network [MLPCN] NIH Chemical Genomics Center [NCGC] Structural Genomics Consortium (SGC) NIH Grant: 5U54 MH084681-02
# To each well of a 1,536w plate, 2ul of BAZ2B protein (final 50nM) and 1ul biotinylated histone peptide acetylated at Lys14 [b-H3(5-23)K14Ac] (final 50nM) were added in 1x PBS buffer, pH 7.4, containing 0.01% Tween-20, using a nanoliter dispenser. Formation of a protein-peptide complex proceeded at room temperature for 30 min. A Kalypsys pin-tool was employed to transfer 23 nL of library compound solution in DMSO to each well. Following a 30 min incubation of the protein-peptide complex with compounds at room temperature, a mixture of 40 ug/mL each streptavidin-coated donor and nickel chelate acceptor AlphaScreen beads (final 10 ug/mL) were added in a 1ul dispense for a final volume of 4ul. A brief centrifugation followed (1000rpm, 1 min) and were then incubated protected from the light for 20 min at room temperature. Plates were read on an EnVision multilabel plate reader using the 1,536 plate HTS AlphaScreen aperture (excitation time 80 ms, measurement time 240 ms).
# On the % scale 0 is the no-effect control and ±100 the full control effect; potency means the concentration at half of the fitted maximal effect.
# Chain of Bromodomain adjacent to zinc finger domain protein 2B (Homo sapiens) (Q9UIF8 whole entry, looked up, the tested form may be a part): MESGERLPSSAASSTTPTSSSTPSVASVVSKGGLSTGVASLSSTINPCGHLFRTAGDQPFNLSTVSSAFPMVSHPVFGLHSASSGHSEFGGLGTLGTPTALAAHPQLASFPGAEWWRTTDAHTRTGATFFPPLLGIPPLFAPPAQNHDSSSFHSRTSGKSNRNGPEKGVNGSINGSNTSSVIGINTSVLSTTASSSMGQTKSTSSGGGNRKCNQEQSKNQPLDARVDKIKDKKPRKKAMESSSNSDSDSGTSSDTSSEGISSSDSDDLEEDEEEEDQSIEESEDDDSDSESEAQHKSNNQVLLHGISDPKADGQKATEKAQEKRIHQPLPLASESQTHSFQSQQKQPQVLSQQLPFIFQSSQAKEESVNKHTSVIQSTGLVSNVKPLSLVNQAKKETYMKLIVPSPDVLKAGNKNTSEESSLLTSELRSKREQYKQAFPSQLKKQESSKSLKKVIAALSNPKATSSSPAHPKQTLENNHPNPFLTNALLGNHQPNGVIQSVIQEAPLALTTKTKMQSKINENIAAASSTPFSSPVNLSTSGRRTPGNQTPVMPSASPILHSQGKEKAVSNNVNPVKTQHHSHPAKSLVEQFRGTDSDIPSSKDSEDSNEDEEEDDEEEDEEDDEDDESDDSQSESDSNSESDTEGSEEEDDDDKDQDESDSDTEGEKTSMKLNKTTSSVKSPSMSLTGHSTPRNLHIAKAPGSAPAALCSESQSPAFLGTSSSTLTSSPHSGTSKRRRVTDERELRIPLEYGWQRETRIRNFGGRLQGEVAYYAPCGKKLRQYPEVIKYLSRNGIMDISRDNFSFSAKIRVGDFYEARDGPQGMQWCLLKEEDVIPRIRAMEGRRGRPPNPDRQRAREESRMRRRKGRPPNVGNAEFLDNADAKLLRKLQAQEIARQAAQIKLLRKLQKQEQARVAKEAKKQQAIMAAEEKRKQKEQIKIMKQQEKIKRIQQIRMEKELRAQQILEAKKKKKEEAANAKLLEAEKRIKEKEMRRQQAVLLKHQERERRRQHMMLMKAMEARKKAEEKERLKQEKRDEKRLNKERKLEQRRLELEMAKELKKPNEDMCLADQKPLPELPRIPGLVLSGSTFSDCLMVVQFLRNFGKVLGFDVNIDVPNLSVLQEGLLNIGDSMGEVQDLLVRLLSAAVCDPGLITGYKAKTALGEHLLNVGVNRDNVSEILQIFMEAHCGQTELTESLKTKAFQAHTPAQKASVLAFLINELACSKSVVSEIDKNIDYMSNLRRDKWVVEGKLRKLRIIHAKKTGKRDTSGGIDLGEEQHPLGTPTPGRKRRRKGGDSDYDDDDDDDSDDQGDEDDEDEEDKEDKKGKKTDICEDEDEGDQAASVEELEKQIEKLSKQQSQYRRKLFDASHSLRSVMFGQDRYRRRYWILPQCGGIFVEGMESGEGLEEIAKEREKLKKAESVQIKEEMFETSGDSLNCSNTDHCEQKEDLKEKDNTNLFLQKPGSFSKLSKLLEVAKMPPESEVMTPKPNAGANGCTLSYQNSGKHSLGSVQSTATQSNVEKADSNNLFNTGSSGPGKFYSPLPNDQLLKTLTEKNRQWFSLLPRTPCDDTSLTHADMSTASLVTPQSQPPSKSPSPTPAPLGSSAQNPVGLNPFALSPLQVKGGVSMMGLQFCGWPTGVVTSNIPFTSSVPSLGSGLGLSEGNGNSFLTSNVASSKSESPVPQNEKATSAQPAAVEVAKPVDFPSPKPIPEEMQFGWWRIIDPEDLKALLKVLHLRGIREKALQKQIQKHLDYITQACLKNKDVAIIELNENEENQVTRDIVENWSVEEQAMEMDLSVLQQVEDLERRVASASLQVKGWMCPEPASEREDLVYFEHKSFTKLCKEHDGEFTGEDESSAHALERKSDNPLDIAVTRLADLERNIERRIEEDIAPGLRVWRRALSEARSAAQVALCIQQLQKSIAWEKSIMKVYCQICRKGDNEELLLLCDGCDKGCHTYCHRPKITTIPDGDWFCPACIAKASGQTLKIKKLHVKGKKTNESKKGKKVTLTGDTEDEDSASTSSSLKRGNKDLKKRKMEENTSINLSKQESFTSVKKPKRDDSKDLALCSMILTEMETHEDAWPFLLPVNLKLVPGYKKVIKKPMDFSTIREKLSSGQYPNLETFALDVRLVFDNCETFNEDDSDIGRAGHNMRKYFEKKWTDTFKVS
Compound,"activity change, negative = inhibition",Potency
CC(C)(C)c1ccc(C(=O)NCC(c2ccco2)S(=O)(=O)c2ccc(F)cc2)cc1 (configuration not stated),-17.7%,–
C/C(=N\NC(=S)Nc1ccc(C)cc1)c1cc2ccccc2o1,–,56.2 µM (active)
COc1cc2ccccc2cc1C(=O)Nc1cccc(-c2nc3ccccc3o2)c1,1.7%,–
COc1ccc(OC)c(NC(=O)CSC2=Nc3ccccc3C3=NC(CC(=O)NCCc4ccccc4)C(=O)N23)c1 (configuration not stated),-15.3%,–
CCOc1cc(/C=N/NC(=O)CN2CCCCC2)ccc1O,–,56.2 µM (active)
COC(=O)c1cnc(N2CCN(c3ccccc3OC)CC2)c2ccccc12,42.6%,–
O=C(CN1C(=O)C2C3CCC(C3)C2C1=O)Oc1ccc2ccccc2c1 (configuration not stated),8.38%,–
C#CCOCCOCCOCCNc1nc(N2CCN(C(=O)Cn3cc(CCCCN)nn3)CC2)nc(N2CCN(C(=O)[C@H](CCCCN)n3cc(CCC(=O)O)nn3)CC2)n1,3.13%,–
CCCSc1ncc(Cl)c(C(=O)Nc2sc3c(c2C(=O)NCCOC)CCCC3)n1,-19.1%,–
Cc1cc(F)ccc1NS(=O)(=O)c1ccc(-n2cccn2)cc1,-2.31%,–
O=[N+]([O-])c1ccc(N2CCN(CC(O)COc3ccccc3)CC2)cc1 (configuration not stated),-36.5%,–
COc1ccc(C2C(C#N)=C(N)N(c3ncn[nH]3)C3=C2C(=O)CCC3)cc1 (configuration not stated),–,79.4 µM (active)
O=C1CCCC(O)=C1N=Nc1ccc2ncsc2c1,–,50.1 µM (active)
CC(C)Cc1nnc(NC(=O)CCc2ccccc2)s1,-3.69%,–
CCCCOC(=O)CSc1ncnc2sc3c(c12)CCC(C)C3 (configuration not stated),18.9%,–
CN1C2CCC1CC(NC(=O)c1ccc([N+](=O)[O-])cc1)C2 (configuration not stated),-7.51%,–
COc1ccc(CNC(=O)CS(=O)Cc2nc(-c3cccc(C)c3)oc2C)cc1 (configuration not stated),-24.3%,–
CCC(=O)Nc1ccc2nc(SCC(=O)N3CCc4ccccc43)sc2c1,-26.5%,–
O=C(COC(=O)c1ccc(F)cc1F)Nc1ncccn1,–,50.1 µM (active)
COC(=O)c1ccccc1NC(=O)c1cnn(-c2ccc(F)cc2)c1-n1cccc1,-14.4%,–
Cc1ccccc1-n1c(SCC(=O)Nc2cccc3ccccc23)nc(O)cc1=O,-38.7%,–

Compound,"activity change, negative = inhibition",Potency
CCCn1c(NC(=O)C23CC4CC(CC(O)(C4)C2)C3)nc2ccccc21,-30.6%,–
Cc1csc(SCC(=O)Nc2sccc2C#N)n1,–,56.2 µM (active)
CC(C)NC(=S)NN=C1CCCCCCCCCCC1,–,35.5 µM (active)
CCc1cnc2c(c1SCC(=O)c1ccccc1)c(=O)n(C)c(=O)n2C,-11.3%,–
C/C(=N\NC(=O)c1ccccc1F)c1ccccn1,–,20 µM (active)
COc1ccc(Cl)cc1C(=O)Nc1ccc(N(C)C(C)=O)cc1,-1.13%,–
COC(=O)C1=C(C)N(C(C)c2ccccc2)C(=O)/C1=C\c1ccco1 (configuration not stated),–,20 µM (active)
COc1ccc(N2CCN(c3ccc([N+](=O)[O-])cc3Cl)CC2)cc1,–,10 µM (active)
Cc1ccc(N(C)C(=O)C2CCN(S(=O)(=O)c3ccc4c(c3)CCCN4C(=O)C3CCC3)CC2)cc1,-3.01%,–
CCOC(=O)c1cnc2c(C)cc(C)cc2c1Nc1ccc(N2CCOCC2)cc1,–,7.08 µM (active)
COc1ccccc1CNC(=O)c1ccccc1NC(=O)c1nsc2ccccc12,-2.42%,–
CCc1ccc(CN(Cc2ccco2)C(=O)c2ccccc2Cl)cc1,28.6%,–
O=[N+]([O-])c1cc(C(F)(F)F)ccc1NCCc1ccncc1,-9.78%,–
Cc1c(Cl)cccc1NC(=O)c1noc2c1CCCC2,30%,–
CCOCCCNC(=O)c1ccc2nc(CCc3ccccc3)oc2c1,-0.408%,–
Cc1cccc(N2CCN(S(=O)(=O)c3ccc4[nH]c5c(c4c3)CCCCC5)CC2)c1C,-8.85% [at 57.1 µM],–
O=C(Cc1ccccc1)NC(=S)Nc1ccc(N2CCCCC2)cc1,–,12.6 µM (active)
Cc1ccccc1-n1c(=O)c2ccccc2n(Cc2ccc(F)cc2)c1=O,0.401%,–
CSc1ccccc1NC(=O)CCS(=O)(=O)c1nc(-c2cccs2)cc(C(F)(F)F)n1,1.68%,–
Cc1cc(C)cc(NC(=O)CCS(=O)(=O)c2cc3c4c(c2)CCN4C(=O)CC3)c1,5.77%,–
Cc1nc2ccccn2c(=O)c1NC(=O)c1c(F)cccc1F,0.0769%,–

Compound,"activity change, negative = inhibition",Potency
CCOc1ccccc1NC(=O)CSc1ncc(S(=O)(=O)c2ccc(C(C)(C)C)cc2)c(=O)[nH]1,-14.3%,–
CCOC(=O)c1ccc2c(c1)N(Cc1cccc(OC)c1)C(=O)c1ccccc1S2(=O)=O,4.73%,–
Cc1ccc(CNC(=O)CSC2=Nc3ccccc3C3=NC(C)C(=O)N23)cc1 (configuration not stated),-9.55%,–
Cc1ccc(C)c(OCC(=O)N2CCN(C(=O)c3ccco3)CC2)c1,6.13%,–
CC(=O)c1ccc(NS(=O)(=O)c2ccc(-c3cc(C)no3)s2)cc1,-3.44%,–
N[C@@H](Cc1ccccc1)C(=O)N1CCOCC1,-4.8%,–
O=C(COc1ccc(Cl)cc1)Nc1ccc2c(c1)OCO2,3.44%,–
Cc1cccc(-n2ccnc2SCC(=O)Nc2cccc3ccccc23)c1C,–,14.1 µM (active)
O=C(COc1ccc(/C=N/NS(=O)(=O)c2ccccc2)cc1)NCCc1ccccc1,-3.74%,–
CCc1cccc(C)c1Nc1c(-c2ccc(N(C)C)cc2)nc2ncccn12,–,10 µM (active)
O=C(Cc1ccccc1)n1nc(-c2ccccc2)nc1NCc1ccco1,11.8%,–
CC1CCCCN1CC(=O)N1CCCc2c1c(=O)oc1ccc(OCc3ccccc3)cc21 (configuration not stated),-34%,–
O=c1c2c3c(sc2n(CCN2CCCC2)c(=O)n1Cc1ccccc1)CCCCC3,–,89.1 µM (active)
Cc1ccc(-c2noc(CSc3nnc(-c4ccc(Cl)cc4)n3C)n2)cc1,-2.06%,–
O=C(CN1C(=O)CCC1=O)Nc1ccc(S(=O)(=O)N2CCOCC2)cc1,-5.81%,–
COc1ccc(/C=C/C(=O)OCC(=O)Nc2cccc(Oc3ccccc3)c2)c(OC)c1,0.384%,–
CCc1c(C)nc2cc(-c3cccs3)[nH]n2c1=O,2.81%,–
Cc1cc(Nc2ccc(C(=O)N3CCCCC3)cc2)c2cccc(C)c2n1,0.772%,–
CCCN1CCN(CCCNC(=O)c2ccc3nc(Cc4ccccc4)oc3c2)CC1,-14.6%,–
Cc1[nH]c2ccccc2c1C(c1ccccc1)c1cccs1 (configuration not stated),1.62%,–
